# Bioassay records deposited in PubChem BioAssay by several laboratories.
# In the library only some 27% were active in any assay of this set; here they are far more common.
# CYP2C19 act: cytochrome P450 2C19 (human) activation | P33261 | recombinant CYP2C19, luciferin-H EGE luminescence; active compounds read high; 0 = fully inhibited enzyme, 1 = untreated enzyme | activation factor at 5 µM | 96,000 tested, under 10 active;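 active = activation factor of at least 2 at 5 µM in the primary screen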;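 note: 0 = wells with 2.5 mM tranylcypromine and 1 = vehicle-only wells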
# CYP2C9 inhib: human CYP2C9 inhibition | 96,000 tested, 20% active | inhibition, % at 5 µM | P11712 | CYP2C9 Supersomes, luciferin-H conversion, luminescence;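 active = blocking of liver enzyme CYP2C9 beyond about 50% at 5 µM, limit read from the data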
# Target sequence (P11712 whole entry, looked up): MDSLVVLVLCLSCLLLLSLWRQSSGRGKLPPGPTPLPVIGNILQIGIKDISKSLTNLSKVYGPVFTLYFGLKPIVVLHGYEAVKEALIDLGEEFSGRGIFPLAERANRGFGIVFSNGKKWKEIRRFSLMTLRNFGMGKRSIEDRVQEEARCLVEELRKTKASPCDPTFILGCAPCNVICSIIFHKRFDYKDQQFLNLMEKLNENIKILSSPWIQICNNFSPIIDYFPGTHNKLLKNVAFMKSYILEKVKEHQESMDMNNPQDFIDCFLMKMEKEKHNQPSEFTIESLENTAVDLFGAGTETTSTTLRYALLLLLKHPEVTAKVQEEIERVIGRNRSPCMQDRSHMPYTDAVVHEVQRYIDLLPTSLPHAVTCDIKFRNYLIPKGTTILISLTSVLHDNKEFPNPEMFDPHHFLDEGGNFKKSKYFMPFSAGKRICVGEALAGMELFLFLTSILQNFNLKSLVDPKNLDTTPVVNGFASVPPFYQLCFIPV
# CYP2C9 act: activators of human CYP2C9; P11712; recombinant CYP2C9, luciferin-H conversion, luminescence; active compounds read high; factor 1 = untreated enzyme, 0 = blocked; activation factor at 5 µM; 96,000 tested, 1.4% active; AID 1024;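 active = activation factor of 2 or more for CYP2C9 at a 5 µM dose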;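 note: 0 = sulfaphenazole-blocked wells and 1 = vehicle-only wells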
# CYP2C19 inh: blocks human cytochrome P450 2C19; CYP2C19 Supersomes, luciferin-H EGE luminescence, 30 min; inhibition, % at 5 µM; 96,000 tested, 21% active; P33261;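 active = CYP2C19 inhibition above a set limit at 5 µM in the primary screen, cut at about 50% in these data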;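 note: plate controls were negative control wells for no effect and 2.5 mM tranylcypromine positive control for full effect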
# sEH act: soluble epoxide hydrolase (human) activation; purified human sEH enzymatic activity, activator screen; P34913; 91,000 tested, 0.04% active; activation, % at 2 µM; in the data active = activation above about 37%
# sEH inh: soluble epoxide hydrolase (human) inhibition. 91,000 tested, 0.34% active. P34913. AID 707. recombinant human sEH enzymatic activity assay. inhibition, % at 2 µM; in the data active = inhibition above about 80%
# Starred values were filed as active, the others as inactive; . = no result shown.
SMILES,CYP2C19 act,CYP2C9 inhib,CYP2C9 act,CYP2C19 inh,sEH act,sEH inh
CCOc1ccc(C(=O)Nc2ccc(N3CCCC3)cc2)cc1,1,-19.8,1.2,2.6,-0.3,3.0
COc1cc(OC)c(C2=NOC(C(=O)NCCc3ccccc3)C2)cc1Cl (stereo not given),0.4,-28.3,1.3,61.5*,7.6,-9.6
Cc1ccc(-c2nnc3n2N=C(c2ccccc2Br)CS3)cc1,0.6,43.0,0.6,41.1,-11.7,10.5
Clc1ccc(CSc2cc3c(nn2)-c2ccccc2CC3)cc1,0.8,7.5,0.9,25.0,3.7,-6.3
O=C1CC2(CON=C2c2ccc(F)cc2)C(=O)N1c1ccc(F)cc1 (stereo not given),0.1,51.4*,0.5,89.2*,-3.1,1.9
CCCCN(CC)c1nc(-c2ccncc2)nc2ccccc12,0,94.4*,0.1,96.3*,7.1,-7.7
Brc1ccc(Oc2nsnc2N2CCOCC2)cc1,0.1,24.3,0.8,89.3*,17.5,-21.0
CC(C)CC(=O)NC(NC(=S)Nc1sc2c(c1C#N)CCCC2)C(Cl)(Cl)Cl (stereo not given),0.5,100.0*,0,52.8*,-8.8,7.0
COc1ccc(CN(C)CC(=O)c2c(N)n(Cc3ccccc3)c(=O)n(C)c2=O)c(OC)c1,0.9,5.4,0.9,6.2,4.2,-2.1
C=CCn1c(SCn2nnc3ccccc3c2=O)nnc1-c1ccc(Br)cc1,0.2,75.2*,0.2,75.6*,-9.3,7.5
Cc1onc(-c2ccccc2)c1C(=O)Nc1ccncc1,0.1,90.2*,0.1,91.8*,-19.4,22.3
CCNc1sc(C(=O)c2cccs2)c(N)c1-c1nc2ccccc2s1,0.5,89.5*,0.1,52.9*,6.0,-2.9
O=C(NCCc1ccccc1)C1CCN(S(=O)(=O)c2cccc3nonc23)CC1,0.8,-127.9,2.3*,18.6,-17.8,18.1
Nc1cccc(NC(=O)c2cccs2)c1,1.1,2.4,1,-8.5,11.5,-11.3
c1cncc(-c2nc3cc(Cc4ccc5oc(-c6cccnc6)nc5c4)ccc3o2)c1,1,39.2,0.6,-0.6,.,.
COc1cccc(-n2nc(-c3ccnn3-c3ccccc3)c(=O)n(C)c2=O)c1,0.4,38.7,0.6,61.7*,3.1,-4.5
CCOC(=O)C(Cc1ccccc1)NC(=O)Cn1nnc(-c2ccc(SC)cc2)n1 (stereo not given),0.3,14.9,0.9,66.7*,-0.6,0.3
Cc1ccccc1N1CCN(C(=O)CCN2C(=O)c3ccccc3C2=O)CC1,0.9,11.3,0.9,13.8,-10.2,7.5
O=C(CN(C(=O)c1ccc2c(c1)OCCO2)c1ccccc1)NCC1CCCO1 (stereo not given),0.6,65.5*,0.3,41.5,-29.8,28.9
CCOCCCn1c(=S)[nH]c2cc3c(cc2c1=O)OCO3,0.3,47.5,0.5,67.6*,.,.
O=C1C2Sc3[nH]c(=O)sc3C(c3ccccc3)C2C(=O)N1c1ccccc1 (stereo not given),0.4,17.9,0.8,57.2*,-7.7,9.3
CC(=O)Nc1ccc(Cl)cc1C(=O)O,1,2.8,1,-2.3,1.9,-1.7
CCNC(=O)CCCOc1ccc(Cl)cc1Cl,0.2,38.0,0.6,82.6*,3.3,-1.6
CCOc1ccc(NC(=O)CSc2nnnn2CC(=O)O)cc1,.,.,.,.,11.2,-9.4
Cc1ccc(S(=O)(=O)N2CCCC2C(=O)NC2=NCCS2)cc1 (stereo not given),0.7,-18.5,1.2,25.2,1.3,-1.7
SMILES,CYP2C19 act,CYP2C9 inhib,CYP2C9 act,CYP2C19 inh,sEH act,sEH inh
CC(C)OC(=O)C(C)Oc1ccc(C(=O)NCCc2ccccc2)cc1 (stereo not given),0.8,17.6,0.8,15.0,-26.1,25.1
O=C(Nc1ccccc1-c1nnc(SCc2ccccc2Cl)o1)c1ccccc1,0.9,55.0*,0.4,5.0,10.8,-10.3
O=C(O)c1ccc2c(c1)C(=O)N(Cc1ccc3c(c1)OCO3)C2=O,1,1.0,1,4.2,14.7,-12.5
O=c1c(-c2ccc(F)cc2)coc2cc(O)ccc12,0.7,-7.8,1.1,26.8,-5.8,7.1
COC(=O)C(NC(=O)c1ccccc1)(Nc1nc(C)cs1)C(F)(F)F (stereo not given),0.6,11.5,0.9,43.0,.,.
FC(F)(F)c1cc(-c2ccco2)nc(-n2nnc3ccccc32)n1,1.1,8.2,0.9,-12.4,.,.
Cc1[nH]c2ccccc2c1Cc1nnc(SCCC#N)o1,.,.,.,.,4.5,-5.8
COc1ccc(Nc2nc3ccccc3nc2NS(=O)(=O)c2cccs2)cc1,0.7,87.5*,0.1,34.4,1.9,1.7
COC(=O)CSc1ccc2nnc(-c3ccc(F)cc3)n2n1,1,49.6,0.5,4.3,25.8,-24.9
CC(C)Cc1nc(NCCN2CCOCC2)c(C#N)c2c1COC(C)(C)C2,0.1,78.9*,0.2,88.0*,-5.5,5.6
Oc1ccc(N=Nc2n[nH]c(-c3ccc(Cl)cc3)n2)cc1,0.8,-104.2,2*,19.9,-0.6,2.8
Cc1ccc(-c2nc(C#N)c(N3CCCCC3)o2)cc1,0.9,8.8,0.9,7.3,-5.1,4.3
c1ccc(Nc2ncnc3sc4c(c23)CCC4)cc1,0.2,22.9,0.8,76.2*,3.9,-1.1
COc1cc(CN(C)Cc2ccccc2)cc(OC)c1O,0.3,28.1,0.7,65.0*,-11.3,13.7
O=C1c2ccccc2C(O)(Cc2ccccc2)N1c1ccc2c(c1)OCO2 (stereo not given),0.1,89.8*,0.1,87.0*,.,.
COC(=O)CSc1cnc2ccccc2n1,1.1,-9.0,1.1,-7.5,7.4,-6.4
Clc1ccc(-c2cc(CSc3ccccc3)on2)cc1,0.6,23.0,0.8,36.8,.,.
CC(C)c1ccc(CNc2cc(N3CCCC3)ccc2[N+](=O)[O-])cc1,0.7,52.6*,0.5,30.3,-18.3,16.6
COC(=O)CNC(=O)c1nn(-c2cccc(OC)c2)c(=O)c2ccccc12,1,16.1,0.8,2.6,.,.
Cc1ccc(C2=CC(c3ccc(N(C)C)cc3)n3nnnc3N2)cc1 (stereo not given),0.2,65.0*,0.3,78.1*,14.0,-15.5
CC1c2[nH]c3ccccc3c2CCN1C(=O)Nc1ccccc1 (stereo not given),.,.,.,.,12.5,-10.2
